High-throughput results as filed in PubChem BioAssay.
Tau ThT inhib = tau fibrillization inhibition (ThT binding) | P10636 | recombinant tau K18 P301L, heparin-induced fibrillization, ThT fluorescence | Potency, µM (top dose mostly 57.4 µM), for the others: at the highest dose activity, negative = inhibition, most hits filed as inhibitors | actives 2.1% (n = 270,000) | AID 1460; also: potency is read from the fitted curve at half-maximal effect; nearly all actives have a fitted effect of over 55% in size
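Using a mix of unlabeled (15 uM) and Alexa 594-labeled (0.24 uM) tau K18 P301L, heparin-triggered fibrillization over 6 hr at 37 C was scored by ThT fluorescence.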
Tau fluor counter = counter-screen for tau fibril formation inhibitors | actives 0.93% (n = 280,000) | tau K18 P301L Alexa594 fluorescence, heparin fibrillization | Potency, µM (doses to about 57.7 µM), inactives show top-dose activity change, negative = decrease; also: potency is read from the fitted curve at half-maximal effect; nearly all actives have a fitted effect of over 55% in size
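Human tau K18 P301L (15 uM unlabeled, 0.24 uM Alexa 594-labeled) in 100 mM sodium acetate pH 7 with 20 uM heparin, 6 hr at 37 C. ThT 30 uM added, 1 hr ambient; Alexa 594 FP and total fluorescence read at 555/632 nm.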
Tau FP inhib = inhibitors of human tau fibril formation | K18 P301L tau heparin fibrillization, Alexa594 FP, 6 h | Potency, µM (series often up to 57.7 µM), without a hit: top-dose activity, negative = inhibition, most hits filed as inhibitors | AID 1468 | P10636 | actives 0.39% (n = 280,000); also: potency is read from the fitted curve at half-maximal effect; nearly all actives have a fitted effect of over 55% in size
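Steps: dispense K18 P301L tau (15 uM plus 0.24 uM Alexa 594 tracer, final) in pH 7 sodium acetate; add compound; add heparin (20 uM final); incubate 6 hr, 37 C; add ThT (30 uM final); after 1 hr ambient, read FP.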
USP1-UAF1 inh = inhibitors of human USP1/UAF1 deubiquitinase; actives 0.23% (n = 390,000); Potency, µM (series often up to 57.1 µM), without a hit: top-dose activity change, negative = inhibition, most hits filed as inhibitors; AID 743255; recombinant USP1/UAF1, Ub-Rhodamine cleavage fluorescence; O94782; also: potency is read from the fitted curve at half-maximal effect; nearly all actives have a fitted effect of over 60% in size
Target sequence (O94782 whole entry, looked up): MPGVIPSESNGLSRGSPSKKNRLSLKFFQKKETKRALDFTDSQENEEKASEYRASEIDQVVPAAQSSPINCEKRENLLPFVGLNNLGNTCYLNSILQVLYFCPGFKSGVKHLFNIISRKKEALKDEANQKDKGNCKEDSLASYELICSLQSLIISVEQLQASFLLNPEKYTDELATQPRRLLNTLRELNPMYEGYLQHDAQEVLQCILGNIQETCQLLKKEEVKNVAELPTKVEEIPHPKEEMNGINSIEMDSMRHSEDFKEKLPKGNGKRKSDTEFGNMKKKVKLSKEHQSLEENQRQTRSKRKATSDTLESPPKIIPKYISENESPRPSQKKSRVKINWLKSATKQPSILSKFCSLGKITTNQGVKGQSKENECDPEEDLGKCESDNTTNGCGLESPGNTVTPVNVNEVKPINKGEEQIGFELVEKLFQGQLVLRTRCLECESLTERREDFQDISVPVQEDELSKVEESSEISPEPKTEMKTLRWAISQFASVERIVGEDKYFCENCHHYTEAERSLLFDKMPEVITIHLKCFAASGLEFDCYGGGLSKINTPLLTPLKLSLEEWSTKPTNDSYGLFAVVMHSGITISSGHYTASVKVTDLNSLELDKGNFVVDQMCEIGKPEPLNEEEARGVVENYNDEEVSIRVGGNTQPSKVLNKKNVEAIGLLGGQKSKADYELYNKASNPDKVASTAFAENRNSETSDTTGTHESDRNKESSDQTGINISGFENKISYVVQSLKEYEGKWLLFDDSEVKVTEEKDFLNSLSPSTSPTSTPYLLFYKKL
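USP1/UAF1 complex (1 nM) preincubated 15 min at room temperature with compound, then Ub-Rho substrate (150 nM final) added. Kinetic fluorescence at 480/540 nm over 6 reads at 60 s intervals; 50 mM HEPES pH 7.8, 0.5 mM EDTA, 0.1 mg/ml BSA, 1 mM TCEP, 0.01% Tween-20.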
FBPA coupling cs = inhibits coupling enzyme system, counter-screen for aldolase hits. activity change, negative = inhibition, % at 58.2 µM, hits read low. coupling enzyme system counterscreen, AmpLite Red fluorescence. actives 0.67% (n = 290,000). AID 2472; in the data active = activity change below about -30%
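Activity here indicates interference with the coupling reaction, not aldolase inhibition. Compounds at 57.5 uM final met coupling enzymes for 10 min at RT; substrate and AmpLite Red detection followed, with a 525/598 nm fluorescence read after 20 min.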
The depositor's hits bear a star; ? = inconclusive; . = no result given; ! = not confirmed by another sample; [ ] = remark or other dose. The list is not random: actives were taken first. Their share in the collection is about 2.3%. Unless noted, calls follow the shape of the dose curve; as a rule, active = well fitted curve in the direction sought with a large enough effect; inconclusive = small, poorly fitted or top-dose-only effect, or another doubt; inactive = no such curve, though single readings can be large; an effect the other way counts as inactive or inconclusive. % is scaled to controls: 0 for no effect and ±100 for the full control effect.

SMILES	Tau ThT inhib	Tau fluor counter	Tau FP inhib	USP1-UAF1 inh	FBPA coupling cs
O=c1oc2ccccc2nc1/C=C(O)/C=C/c1ccc(F)cc1	8%	2%	15%	?	1
CO[C@H]1C=CO[C@@]2(C)Oc3c(C)c(O)c4c(O)c(c(C=NN5CCN(C6CCCC6)CC5)c(O)c4c3C2=O)NC(=O)C(C)=CC=C[C@H](C)[C@H](O)[C@@H](C)[C@@H](O)[C@@H](C)[C@H](OC(C)=O)[C@@H]1C	18µM*	-26%	-16%	.	-26
CCOCCOC(=O)C1=C(C)Nc2ccc(C)cc2S1	?	-22%	1%	-7%	0
COc1ccc(COC(=O)N/N=C2/C[C@@H](O)[C@@H](O)[C@@H]3[C@@H]4C(=O)N(c5cccc(Oc6ccccc6)c5)C(=O)[C@H]4CC[C@H]23)cc1	-5%[11.5 µM]	-7%[11.6 µM]	-1%[11.6 µM]	.	3
CCOC(=O)C1CCCN(C2=C(NS(=O)(=O)c3ccc(Br)cc3)C(=O)c3ccccc3C2=O)C1 (configuration not stated)	.	.	.	?	-38*
CC#CC(=O)Nc1cc2c(Nc3ccc(F)c(Cl)c3)ncnc2cn1	.	.	.	.	-44*
N#CC1=C(N)NC(SCc2ccccc2)=C(C#N)C12CCCC2	-14%	?	8%	-25%	-3
COc1ccc(C(=O)Nc2cccc(NC(=O)c3cccs3)c2)cc1OC	.	.	.	-14%	-5
COc1ccccc1Nc1nc(-c2sc(NC(=O)CC(C)C)nc2C)cs1	?	?	5%	4%	-21
CN(C)c1ccc(CNC(=O)c2cccn2-c2nnc(N3CCCCC3)s2)cc1	-6%	-5%	11%	-16%	.
Cc1nc2c(ccc3c2ccc2nc(C)sc23)s1	-6%	-3%	3%	-5%	0
CCc1cccc(C)c1NC(=O)CN1C(=O)C2(SCC(=O)N2c2cccc(F)c2)c2ccccc21 (configuration not stated)	0%	-13%	?	-10%	.
COc1cccc(NC(=O)Nc2ccc3nc(N4CCN(C)CC4)cc(C)c3c2)c1	?	14µM*[quencher]	?	-22%	.
Cc1cc(C)cc(NC(=O)/C=C/c2ccc([N+](=O)[O-])s2)c1	?	-17%	-8%	1%	4
Cc1nc(N)sc1-c1csc(Nc2cccc(C(=O)O)c2)n1	.	.	.	-31%	-25
Cc1ccc(/C=C/C(=O)Nc2ccc(N(C)C)cc2)o1	8.9µM*	-26%	3%	-7%	-5
C=CCOC(=O)C1=C(C)NC(SCC(=O)Nc2nccs2)=C(C#N)C1c1cccs1 (configuration not stated)	?	16µM*[quencher]	-14%	-11%	-1
Cc1[nH]n(-c2ccccc2)c(=O)c1N=Nc1ccc(Cl)cc1	.	.	.	-13%	-2
CC(=O)c1sc2nc(-c3cccs3)ccc2c1N	16µM*	?	-16%	?	-1
CN(C)/C=C/c1c([N+](=O)[O-])c2ccc(O)cc2n1-c1ccccc1	13µM*	16µM*[quencher]	?	-10%	-4
COCCNc1ccc(-c2nc(-c3ccncc3)no2)cc1[N+](=O)[O-]	5%	-2%	8%	2%	.
COc1cccc(-n2sc3c(c2=S)-c2cc(OC)ccc2NC3(C)C)c1	-19%	13µM*[quencher]	12%	-13%	0
COc1ccc2c(c1)[nH]c1c(N3CCN(Cc4ccc5c(c4)OCO5)CC3)ncnc12	?	16µM*[quencher]	4%	-23%	-1
COc1cccc(C(=O)NC(=S)Nc2ccc(N(C)C)cc2)c1	7.9µM*	?	5%	-16%	2
O=C(Cl)CCCCCCCC(=O)Cl	.	.	.	.	-3
SMILES	Tau ThT inhib	Tau fluor counter	Tau FP inhib	USP1-UAF1 inh	FBPA coupling cs
O=C(Nc1ccc(Br)cc1F)c1cc2nc(-c3ccco3)cc(C(F)(F)Cl)n2n1	-11%	-8%	1%	-24%	.
O=[N+]([O-])c1cc2c(cc1C=Nc1ccccc1)OCO2	?	-17%	-8%	-20%	.
Cc1ccc(S(=O)(=O)NCCc2nnc3ccc(SCc4ccccc4C)nn23)cc1	-8%	-5%	-4%	?	.
CCN(CC)c1ccc(/C=C2\C(=O)c3ccc(C(=O)O)cc3C2=O)cc1	2µM*	-7%	?	14µM*	0
Cc1ccc(C(=O)N/N=C\c2ccc(-c3ccc([N+](=O)[O-])cc3)o2)cn1	3.2µM*	-29%	6%	-14%	1
Cc1ccc2nc(Cl)c3cc(C(=O)N(C)C4CCCCC4)sc3c2c1	-15%	-10%	-12%	6%	.
CCCCC1=CC2=C(c3ccco3)C(=O)C(C)(OC(=O)c3ccc(OC)cc3)C(=O)C2=CN1Cc1ccc(OC)cc1 (configuration not stated)	14µM*!	0%[11.6 µM]	?	.	0
COc1ccc2ccccc2c1C1CC(=O)N2CN(C3CCCCC3)CSC2=C1C#N (configuration not stated)	28µM*	-23%	?	?	-19
CSc1cccc(Nc2cc(C(=O)NCCCN(Cc3ccccc3)C(C)C)c3ccccc3n2)c1	?	3.5µM*[quencher]	?	-12%	.
COC(=O)N1CCC2(CC1)CN(c1cccc(-c3ccccc3)c1)C2	.	.	.	.	-1
CCN1CCc2nc3sc(C(=O)Nc4cccc(Cl)c4C)c(N)c3cc2C1	10µM*	?	4%	?	.
O=C(N/N=C/C(Cl)=C/c1ccc([N+](=O)[O-])cc1)C(=O)Nc1ccc(C(=O)O)cc1	3.5µM*	-28%	0%	-17%	1
CC1=CN2C(=N)/C(=C/c3ccc(Sc4ccc(Cl)cc4)o3)C(=O)N=C2S1	13µM*	?	-9%	-2%	0
Cc1cc(=O)c2c(O)c3c(O)cc(O)c4c5c(O)cc(O)c6c(O)c7c(=O)cc(C)c8c1c2c(c34)c(c65)c78	14µM*	4.5µM*[quencher]	?	.	-10
Cc1ccc(NS(=O)(=O)c2ccccc2Cl)c2c1CC(C)(C)O2	-17%	-18%	-3%	-17%	.
Cc1ccc(CCNC(=O)c2ccc(CSCc3ccc(C)cc3)o2)cc1	?	-1%	?	?	.
CCc1nc(Nc2ccccc2)c2oc3ccccc3c2n1	-9%	-27%	-14%	-26%	-8
COc1cccc(NC(=O)Cn2nc3c4ccccc4n(Cc4cccc(F)c4)cc-3c2=O)c1	-15%	-21%	-8%	?	.
O=S(=O)(c1ccc(Cl)nc1)N1CCc2ccccc21	-7%	-14%	-2%	-5%	-5
CCCC(=O)OCCNc1cc(SCc2ccco2)c2nonc2c1[N+](=O)[O-]	4µM*	4.5µM*[quencher]	?	-8%	-13
O=c1c(Br)c(Br)cnn1-c1ccccc1	32µM*	-6%	?	-5%	0
COc1ccc(OCCn2cc(/C=N/NC(=O)c3ccncc3)c3ccccc32)cc1	?	13µM*[quencher]	15%	-8%	-1
C=C(C)CSc1nc2sc3c(c2c(=O)n1-c1ccccc1)CC(C(C)C)OC3 (configuration not stated)	-4%	-5%	?	-28%	.
COc1ccc(CNC(=S)Nc2ccc3nc(N4CCN(C)CC4)cc(C)c3c2)cc1	?	?	?	0%	1
